Many of the other results were omitted from the sample, so hits are more common in it than they were.
Bm FixLJ act: activators of Burkholderia fixLJ two-component system, primary screen, B. multivorans, GFP reporter | B. multivorans fixK-promoter GFP reporter, 18 h; stronger effect = higher value | 29,000 tested, 0.3% active | z-score (test concentration not listed) | AID 1918990, 2023;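 active = replicate mean overnight rise in green fluorescent reporter signal, 3 or more SD over negative controls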
Of the large screens only hits and unclear results are named; the others gave an inactive call.

CCCn1cnnc1C(C)NC(=O)Cc1ccc(O)c(Cl)c1 (centres undefined)	none
CN(CC1(CO)CC1)C(=O)Nc1ccc(C=Cc2ccccn2)cc1	none
N#CC1(C(=O)N2CCc3[nH]nc(-c4cccc5ccccc45)c3C2)CC1	none
CCCn1nc(C)c(NC(=O)c2cnc(-c3ccccn3)nc2)c1C	none
CCOc1cc(C2C(C(=O)OC)=C(C)NC3=C2C(=O)c2ccccc23)cc(Br)c1OCC (centres undefined)	none
COCc1noc(CNC(=O)c2ccc(N(C)S(C)(=O)=O)cc2)n1	Bm FixLJ act 3
Cc1cccc(C)c1C(=O)NC(c1cnn(C)c1)C1CC(O)C1 (centres undefined)	none
Cc1[nH]n(-c2ccccc2)c(=O)c1C(c1cc(Cl)ccc1O)c1c(C)[nH]n(-c2ccccc2)c1=O	none
CCOC(=O)C1=C(C)NC(C)=C(C(=O)OC)C1c1cccc([N+](=O)[O-])c1 (centres undefined)	none
CCCCC(=O)OC1=C(C(=O)c2ccccc2)N(C)S(=O)(=O)c2ccccc21	none
Cc1ccnc(N2CCC3(CC2)OCCc2sc(C(=O)NC4CC4)cc23)n1	none
O=C(Cn1ncc2c3ccccc3n(Cc3ccc(Cl)cc3)c2c1=O)NC1CCCCCC1	Bm FixLJ act 11
O=C(NCCCc1nn[nH]n1)N1CCN(c2ccccn2)CC1	none
Nc1c(C(=O)Nc2ccccc2Br)sc2nc(-c3cccs3)ccc12	none
CCn1cnnc1CCNC(=O)CC1C(=O)NCCN1Cc1ccc(C)o1 (centres undefined)	none
CC(CCc1ccccc1)NC(=O)Cn1ncc2c3ccccc3n(Cc3cccc(Cl)c3)c2c1=O (centres undefined)	Bm FixLJ act 26
CCCN1C(C(=O)c2ccccc2)=C(OC(=O)C(C)(C)C)c2ccccc2S1(=O)=O	none
COc1ccc(C2=C(N3CCN(c4cc(C)ccc4C)CC3)c3ccccc3C2=O)cc1	none
Cc1cccc(C)c1NC(=O)Cn1c(=O)n(Cc2ccc(C(=O)NCc3ccco3)cc2)c(=O)c2sccc21	none
CC(NC(=O)CCc1nc2ccccc2[nH]1)c1nncn1C1CCCC1 (centres undefined)	none
CC(CCc1ccccc1)NC(=O)Cn1ncc2c3ccccc3n(Cc3ccccc3F)c2c1=O (centres undefined)	none
Cc1ccc(OC2CCN(C(=O)c3cnn4ccn(C)c34)CC2)cc1	none
CCOc1ccc2ncc3c(-c4cccc(OC)c4)nn(-c4ccccc4)c3c2c1	Bm FixLJ act 3.3
CN(Cc1nc(C2CC2)no1)C(=O)c1cc(-c2ccccc2)on1	none
CC(C)(C(=O)O)c1cnc(N2CCSCC2)nc1N1CCOCC1	none
Cc1ccccc1NC(=O)CCS(=O)(=O)c1cc(Br)cc2c1N(C(=O)C1CC1)CC2	none
Cc1nc(CN2CCCN(C(=O)c3ccncc3Cl)CC2)cc(=O)[nH]1	none
CN(C)S(=O)(=O)CC1CN(C(=O)c2cccc(C#CC(C)(C)O)c2)CC1O (centres undefined)	none
CCCNC(=O)N1CCC2(CC1)OCCc1cc(C(=O)NC(C)(C)C)sc12	none
COc1ccc(-c2cc(C(F)(F)F)n3ncc(-c4ccccc4)c3n2)cc1	Bm FixLJ act 3.3
Cc1ccc(NC(=O)c2ccccc2Br)c(C(=O)c2ccccc2)c1	none
Cc1cc(CNC(=O)c2csc(C)c2-c2ccccc2)no1	none
COc1ccccc1NC(=O)c1sc(-c2ccc(Cl)cc2)cc1N	Bm FixLJ act 4.2
COCc1nc(CN2CCN(c3nc4ccccc4o3)CC2)no1	none
Cc1ccccc1-c1cn[nH]c1C1CCN(c2cncc(CN(C)C)n2)CC1	none
CCc1ccc(-c2nn(-c3ccc(OC)cc3)c3c2cnc2ccc(OC)cc23)cc1	none
Cc1ccc(C)c(S(=O)(=O)N2C[C@H]3COC[C@H](C2)N(C)C3=O)c1	none
CC(C)NC(=O)CCc1cc2n(n1)CCCN(C(=O)c1cccc(Cl)c1)C2	none
COc1ccccc1C(=O)Nc1c(C(=O)c2ccccc2)oc2ccccc12	Bm FixLJ act 3.7
O=C(Cn1ncc2c3ccccc3n(Cc3ccccc3)c2c1=O)N1CCCCCC1	none
CN(CCc1ccccn1)c1ncccc1CNC(=O)c1ccncc1F	none
Cc1ccc(CNC(=O)c2ccc(Cn3c(=O)c4ccccc4n(CC(=O)Nc4c(C)cc(C)cc4C)c3=O)cc2)cc1	none
COc1ccc(C(=O)Nc2cc(-c3nc4ccccc4s3)ccc2OC)cc1	none
C#CCOc1ccc(C2C(C(=O)OC)=C(C)NC3=C2C(=O)c2ccccc23)cc1OCC (centres undefined)	Bm FixLJ act 3.7
COc1ccc(C(=O)c2oc3ccccc3c2NC(=O)c2ccc(F)cc2)cc1	none
COCCN1CC(Cc2nc(-c3ccccc3)nc3ccccc23)CC1=O (centres undefined)	none
O=C1C(O)=C(O)C(=O)C(O)=C1O	Bm FixLJ act 7.4
O=S(=O)(NCCc1cnn(-c2ccccc2)c1)NCc1ccccc1	none
Cc1nc2ccc(C(=O)N3CC(C(=O)O)C(c4ccc(F)cc4)C3)cc2[nH]1 (centres undefined)	none
CC(C)CN(Cc1ccco1)C(=O)NCc1cncn1C1CC1	none
Cc1ccccc1Cn1c2ccccc2c2cnn(CC(=O)NC3CCCCCC3)c(=O)c21	none
CCOc1ccc(NC(=O)N2CCCN(C(=O)c3ccc(F)c(C)c3)CC2)cc1	none
O=C(c1ccc(=O)[nH]c1)N1CCC(Oc2ccccc2Cl)CC1	none
O=C(Cc1cccs1)Nc1ccc(NC(=O)CN2CCCCC2)cc1	none
Cc1ccc(CN2CCCC(c3nnc(Cn4ccnc4C)n3C)C2)cc1 (centres undefined)	none
CCOc1cc(C(c2c(C)[nH]n(-c3ccccc3)c2=O)c2c(C)[nH]n(-c3ccccc3)c2=O)ccc1O	Bm FixLJ act 3.3
Cn1c(SCC(=O)NCCc2ccc(F)cc2)nnc1C1CCCNC1 (centres undefined)	none
CCOC(=O)COc1ccc(C2C(C(=O)OC)=C(C)NC3=C2C(=O)c2ccccc23)cc1Cl (centres undefined)	Bm FixLJ act 4.1
O=C(Cn1ncc2c3ccccc3n(Cc3cccc(Cl)c3)c2c1=O)N1CCCCC1	none
Cc1nc(-c2cccc(C(=O)N(C)Cc3noc(CC(C)C)n3)c2)nn1C	none
Cc1ccc(CSc2oc(-c3ccco3)nc2S(=O)(=O)c2ccc(C)cc2)cc1	none
CN(c1ccc(C(=O)NCc2noc(-c3cccs3)n2)cc1)S(C)(=O)=O	none
CC(CCc1ccccc1)NC(=O)Cn1ncc2c3ccccc3n(Cc3ccccc3)c2c1=O (centres undefined)	none
Cc1nc(C(C)C)sc1C(=O)N1CC(O)C(Cc2ccncc2)C1 (centres undefined)	none
Cc1cc(CC(=O)N2CCC3(CC2)OCCc2ccsc23)on1	none
COc1ccc(NC2=C(c3ccccc3)C(=O)c3ccccc32)cc1Cl	Bm FixLJ act 3.8
O=C(Cn1ncc2c3ccccc3n(Cc3cccc(Cl)c3)c2c1=O)N1CCCCCC1	Bm FixLJ act 8.7
CN1C(C(=O)c2ccccc2)=C(NC(=O)c2ccc(F)cc2)c2ccccc2S1(=O)=O	Bm FixLJ act 7.5
O=C(Cn1ncc2c3ccccc3n(Cc3ccc(F)cc3)c2c1=O)NCc1cccs1	none
COc1cc(OC)c2nc(NCCOCCO)cc(C)c2c1	none
Cc1c2cnn(CC(=O)NCc3ccccc3)c(=O)c2c(C)n1Cc1cccc(Cl)c1	none
Cc1cc(C)c(NC(=O)Cn2c(=O)n(Cc3ccc(C(=O)NCc4ccco4)cc3)c(=O)c3sccc32)c(C)c1	Bm FixLJ act 4.5

Screening results deposited in PubChem BioAssay by ICCB-Longwood Screening Facility, Harvard Medical School.
